About 4,300 (8.3%) of roughly 52,000 compounds were called active. The sample holds actives, similar compounds and a random draw of the others, so the mix is not that of the screen. Rule as the data show it: active = survival mostly below about 52% (no sharp cut-off); inactive = mostly above about 56%.
tested on: DeltatarO mutant; experiment: growth inhibition of S. aureus wild type versus tarO mutant, primary screen, teichoic acid synthesis inhibitors, RN4220, OD600 (AID 463173); details: OD600, 18 h, hits give low values, screened at 18.75 µg/mL (by protocol)

SMILES | survival
CN(C)c1ccc(/C=C/c2nc(-c3ccccc3O)n(-c3ccccc3)n2)cc1 | 42% (active)
CCOc1ccc(OCC)c(NC(=O)C2CCCN(S(=O)(=O)c3cc(Br)cc4c3N(C(=O)CC)CC4)C2)c1 (stereo unspecified) | 100% (inactive)
CC(C)(C)n1cnc2cc(NCc3ccccc3Cl)ccc21 | 7% (active)
COc1ccc(NC(=O)c2ccco2)cc1NC(=O)COc1ccccc1 | 45% (active)
Cc1c(CNCc2ccc(Cl)cc2)c(C(=O)O)c(C)n1Cc1ccc(F)cc1 | 77% (inactive)
CCC1CN(C(=O)N2CCC(C(=O)N3CCN(c4cc(C)ccc4C)CC3)CC2)c2ccccc2O1 (stereo unspecified) | 36% (active)
Cc1ccc(S(=O)Cc2ccc(C(=O)NCc3ccc(OC(C)C)cc3)o2)cc1 (stereo unspecified) | 51% (inactive)
CC(C)(C)c1ccc(OCCSc2nc(-c3cccs3)nc3cc(=O)[nH]n23)cc1 | 78% (inactive)
CN1CCN(Cn2c(O)c(N=NC(=O)c3ccc(Br)cc3)c3cc(Br)ccc32)CC1 | 87% (inactive)
O=C(Cc1ccccc1)Nc1sc2c(c1C(=O)Nc1ccccc1)CCCCC2 | 50% (inactive)
Cc1cc2c(cc1S(=O)(=O)Nc1cccc(C#N)c1)OCC(=O)N2 | 93% (inactive)
Nc1ccc(N2CCN(c3ncc(C(F)(F)F)cc3Cl)CC2)c(C(F)(F)F)c1 | -5% (active)
CNC(=O)CN(C#N)c1nc(N(C)C)nc(N(C)C)n1 | 87% (inactive)
COC1CCCC(C(=O)Nn2c(C3CC3)nc3ccccc3c2=O)C1 (stereo unspecified) | 69% (inactive)
CCc1sc(Nc2cccc(Cl)c2)nc1-c1cc2cccc(OC)c2oc1=O | 90% (inactive)
Cc1[nH]c2ccccc2c1SCCNC(=O)c1ccc(F)cc1 | 59% (inactive)
Cc1ccc(C(=O)c2oc3ccccc3c2NC(=O)COc2ccccc2Cl)cc1 | 123% (inactive)
COc1cc(Cl)c(C)cc1NC(=O)c1cnc(N2CCOCC2)c2ccccc12 | 71% (inactive)
c1ccc(-c2nc(N3CCCCC3)c3ccccc3n2)cc1 | 96% (inactive)
CCc1ccccc1NC(=O)c1cnn2c(C(F)(F)F)cc(-c3ccc(OC)c(OC)c3)nc12 | 46% (active)
O=C(Nc1cc(Cl)ccc1O)c1cc(-c2ccc3c(c2)OCO3)on1 | 58% (inactive)
COc1ccccc1Nc1nn2c(=O)c3ccc(C(=O)N4CCCC(C)C4)cc3nc2s1 (stereo unspecified) | 61% (inactive)
O=C(Nc1cccc(C(F)(F)F)c1)Nc1nnc(N2CCCCC2)s1 | 82% (inactive)

SMILES | survival
CCc1ccc(NC(=O)C2CCCN2S(=O)(=O)c2ccc3nc(-c4ccccc4)[nH]c3c2)cc1 (stereo unspecified) | 82% (inactive)
Cc1ccc(-n2nc3cc(C)c(NC(=O)c4ccc(-c5ccccc5)o4)cc3n2)cc1 | 46% (active)
CC(=O)Nc1c(C(=O)O)oc2ccc(Cl)cc12 | 58% (active)
CC(=O)c1ccc(N2CCN(c3ncnc4c3nc3n4CCCC3)CC2)cc1 | 75% (inactive)
Cc1ccc(NC(=O)C2CCC(CNS(=O)(=O)c3cccc4nsnc34)CC2)c(C)c1 (stereo unspecified) | 95% (inactive)
CCC1=Nc2cc(C(=O)NC3CCCC3)ccc2Sc2ccc(Cl)cc21 | 58% (inactive)
COc1ccc(OC)c(-n2c3c(cc(-c4nc(-c5ccc(Cl)cc5)cs4)c2=O)C(=O)CC(C)(C)C3)c1 | 75% (inactive)
Cc1ccc(/C=C/c2onc(C)c2S(=O)(=O)N2CCC(C(=O)NCc3ccco3)CC2)cc1 | 74% (inactive)
COc1ccc(-n2ccnc(NCCc3ccccc3)c2=O)cc1OC | 102% (inactive)
O=C1CN(C(=O)COc2ccc(Cl)cc2)C(c2ccccc2)c2cc(Br)ccc2N1 (stereo unspecified) | 60% (inactive)
O=C(NCc1cccc(Cl)c1)C1CCCN(c2nn3cc(-c4ccc(F)cc4)nc3s2)C1 (stereo unspecified) | 87% (inactive)
COc1ccc2c(c1)c1c(c(=O)n(CCc3ccccc3)c(=O)n1Cc1cccc(F)c1)n2C | 67% (inactive)
CC(=O)c1ccc(OC(=O)c2c(-c3ccccc3Cl)noc2C)cc1 | 94% (inactive)
CC(C)Oc1ccc(CNC(=O)c2cnc3sc(N4CCCCC4)nn3c2=O)cc1 | 124% (inactive)
CCc1ccc2[nH]c3nc(SCC(=O)OC(C)C)nnc3c2c1 | 108% (inactive)
COc1cccc(-c2cc(C(F)(F)F)nc(-n3nc(C)c(Br)c3C)n2)c1 | 41% (active)
CC(=O)N1CCN(C2=NC(=O)C(=C3CCCCC3)S2)CC1 | 75% (inactive)
Cc1ccc(-n2nc(C(=O)N3CCN(c4ccccc4)CC3)c(=O)n(C)c2=O)cc1 | 124% (inactive)
COC(=O)c1sc(N)c(C#N)c1C | 74% (inactive)
O=C1c2ccc(-c3ccc4c(c3)C(=O)N(CCO)C4=O)cc2C(=O)N1CCO | 87% (inactive)
COc1ccc(-c2cc(C(=O)N3CCCCC3C)no2)cc1OC (stereo unspecified) | 58% (active)
Cc1ccc(-c2nnn(CC(=O)NC(C)C)n2)cc1 | 83% (inactive)
O=C(Cn1ncc2c3ccccc3n(Cc3ccccc3F)c2c1=O)NCCCc1ccccc1 | 81% (inactive)
